High-throughput results: PubChem BioAssay, The Scripps Research Institute Molecular Screening Center
A selection: hits, their analogues and other compounds. The true share with any hit is near 3.5%.
GPR151 activ: activates the human receptor GPR151; Q8TDV0; PathHunter beta-arrestin GPR151 cells, luminescence; activation, % at 11.2 µM; 1% of 650,000 active; AID 1508602; in the data active means activation above about 4.9%
MITF inh: inhibitors of human MITF; 0.91% of 650,000 active; inhibition, % at 2.6 µM; AlphaScreen MITF homodimerization, bead proximity signal; AID 1259374; in the data active means inhibition above about 50%
Target sequence (O75030 whole entry, looked up): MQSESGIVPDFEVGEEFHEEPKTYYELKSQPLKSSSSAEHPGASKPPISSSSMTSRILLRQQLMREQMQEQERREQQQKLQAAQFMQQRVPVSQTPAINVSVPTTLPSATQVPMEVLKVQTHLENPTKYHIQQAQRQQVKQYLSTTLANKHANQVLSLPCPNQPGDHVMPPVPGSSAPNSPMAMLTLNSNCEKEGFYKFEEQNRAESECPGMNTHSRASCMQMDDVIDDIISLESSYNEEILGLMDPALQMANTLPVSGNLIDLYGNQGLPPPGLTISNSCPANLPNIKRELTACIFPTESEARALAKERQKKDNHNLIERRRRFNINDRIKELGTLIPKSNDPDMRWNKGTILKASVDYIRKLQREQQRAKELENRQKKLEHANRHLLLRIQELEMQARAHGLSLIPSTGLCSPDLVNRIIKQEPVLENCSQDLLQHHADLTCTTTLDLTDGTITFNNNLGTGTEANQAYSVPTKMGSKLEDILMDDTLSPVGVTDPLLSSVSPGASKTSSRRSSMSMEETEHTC
FBW7 act: activators of human E3 ligase FBW7; Q969H0; AlphaScreen FBW7–phospho-cyclin E peptide binding, activator screen; normalized activity (activation), % at 26.1 µM; 0.13% of 650,000 active; AID 1259310; in the data active means normalized activity above about 1.9%;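 further: purified mutant Fbw7 with reduced substrate affinity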
TEAD-YAP inh: TEAD-YAP interaction inhibition; HEK-TIYL cells, TEAD-Gal4/YAP UAS-luciferase luminescence; inhibition, % at 9.12 µM; 1.4% of 640,000 active; AID 1259422; in the data active means inhibition above about 32%
GPR151 conf act: human GPR151 activation, confirmation screen; 6,700 tested, under 10 active; GPR151 PathHunter beta-arrestin cells, luminescence, 90 min; % of EA-reagent control over plate median; shares compounds with GPR151 activ; activation, % at 11.2 µM;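 active means mean percent activation across replicates above the confirmation screen cutoff of 4.91%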
GPR119 ag: counter-screen for GPR151 activators: effect on human GPR119 | GPR119 PathHunter beta-arrestin cells, luminescence, 90 min; 0 = compound-well median, 100 = enzyme-acceptor control | activation, % at 11.2 µM | shares compounds with GPR151 activ | 0.3% of 6,700 active;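 active means mean percent activation in the counterscreen above 29.09%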;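 further: counterscreen on off-target GPR119 to flag nonselective hits from the GPR151 activator screen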
Large screens that a line does not name were inactive (follow-up assays come after a bar, where shown).

CCC(=O)c1ccc(N2CCN(S(=O)(=O)c3ccc(C)cc3)CC2)c(F)c1	none
O=[N+]([O-])c1ccccc1OCCN1CCCC1	none
O=c1c(Cl)c(N2CCN(c3ccc([N+](=O)[O-])cc3)CC2)cnn1-c1ccccc1	none
CC(=O)NC1C(Oc2cc(C)ccc2C)OC2COC(C)(C)OC2C1O (stereo not drawn)	GPR151 activ 13 | GPR151 conf act inactive | GPR119 ag inactive
COCc1c(C#N)c(Cl)nc(C)c1[N+](=O)[O-]	none
Cc1nc(C)c(NC(=O)N2CCCCC2C)cc1NC(=O)N1CCCCC1C (stereo not drawn)	GPR151 activ 4.9 | GPR151 conf act inactive | GPR119 ag inactive
CC(=O)Nc1ccnn1C1CCN(Cc2ccc(-c3ccccc3)cc2)CC1	none
CC(C(=O)NC1CCCCC1)n1c(=O)c2cccn2c2cccnc21 (stereo not drawn)	none
COc1cccc2cc(C(=O)Nc3ccccc3[N+](=O)[O-])c(=O)oc12	GPR151 activ 13 | GPR151 conf act inactive | GPR119 ag inactive
Nc1nc(CSc2nnnn2Cc2ccccc2)nc(N2CCOCC2)n1	GPR151 activ 7.6 | GPR151 conf act inactive | GPR119 ag inactive
CCOC(=O)C1=C(C)N=c2s/c(=C\c3c(OC)ccc4ccccc34)c(=O)n2C1c1ccc(N(C)C)cc1 (stereo not drawn)	none
CN1CCN(C2=Nc3c(Cl)cc(Cl)c4cccc2c34)CC1	GPR151 activ 12 | GPR151 conf act inactive | GPR119 ag inactive
CC(C)[C@H](NC(N)=O)C(=O)NNC(=O)COc1ccccc1Cl	none
COc1ccccc1-c1cc(NC(=NCc2ccco2)SC)n[nH]1	GPR151 activ 6.4, TEAD-YAP inh 50 | GPR151 conf act inactive | GPR119 ag inactive
COc1ccc([N+](=O)[O-])cc1NC(=O)c1sc2ncn(CC(=O)N3CCCCC3)c(=O)c2c1C	none
Cc1ccc(N(CC(=O)Nc2ccc(C)c(F)c2)S(=O)(=O)c2c(C)noc2C)cc1	none
Cc1ccc(SCC(=O)N2CCN(c3nc4ccccc4s3)CC2)cc1	none
CSc1ccc(-c2ccc3c(c2)CC(CNC(=O)C2CCOC2)O3)cc1 (stereo not drawn)	GPR151 activ 7.9 | GPR151 conf act inactive | GPR119 ag inactive
Brc1ccccc1-c1nnc2sc(-c3ccc4c(c3)OCCO4)nn12	GPR151 activ 5.7 | GPR151 conf act inactive | GPR119 ag inactive
Cc1cc(C)nc(/N=C(\N)Nc2cc(Cl)cc(Cl)c2)n1	none
N=C1/C(=C\c2ccc(SCc3ccco3)o2)C(=O)N=C2SC(N3CCCC3)=NN12	none
CCOc1ccccc1NC(=O)CNC(=O)c1c[nH]c2ccccc12	none
CCOc1ccc(C=Nc2ccc(C(C)=O)cc2)c(O)c1	GPR151 activ 5.6 | GPR151 conf act inactive | GPR119 ag inactive
CCC(C)c1ccccc1NC(=S)NC(C)=O (stereo not drawn)	GPR151 activ 31.1 | GPR151 conf act inactive | GPR119 ag inactive
O=C(Nc1ccc2c(c1)OCO2)c1cc(-c2ccccc2F)no1	GPR151 activ 5.2 | GPR151 conf act inactive | GPR119 ag inactive
CCN(CC)C(=O)C1CCCN(c2nc(NCCc3ccc(OC)cc3)c3ncn(Cc4ccc(C(F)(F)F)cc4)c3n2)C1 (stereo not drawn)	GPR151 activ 6.8 | GPR151 conf act inactive | GPR119 ag inactive
CC(=O)N1CCOc2cc(S(=O)(=O)N3CCC(C(N)=O)CC3)c(Cl)cc21	none
Cc1ccnc(NC(=O)COc2cc(C)ccc2C)c1	none
Cc1c(=O)n(OCc2ccccc2F)c2ccccc2[n+]1[O-]	GPR151 activ 12 | GPR151 conf act inactive | GPR119 ag inactive
Cc1nnc(NC(=O)COc2ccccc2Cl)s1	none
CN(C)c1ccc(C(=S)N2CCOCC2)cc1	GPR151 activ 9.7 | GPR151 conf act inactive | GPR119 ag inactive
COc1ccc(NC(=O)CN(C)S(=O)(=O)c2ccc(Cl)cc2)cc1Cl	GPR151 activ 10 | GPR151 conf act inactive | GPR119 ag inactive
O=S(=O)(c1ccc(F)cc1)N1CCN(c2cc(-n3ccnc3)ncn2)CC1	none
CCc1ccccc1NC(=O)Cn1c(-c2nonc2N)nc2ccccc21	none
CCn1cc(CN2CCCC(CNC(=O)c3ccc(-c4ccccc4)cc3)C2)cn1 (stereo not drawn)	GPR151 activ 6.0 | GPR151 conf act inactive | GPR119 ag inactive
CCOC(=O)N1CCC(NCCNC(=O)c2ccc(Cl)cc2)CC1	GPR151 activ 12.0 | GPR151 conf act inactive | GPR119 ag inactive
COc1ccc(CNC(=O)C2CCN(c3nc4ccccc4n4cccc34)CC2)cc1	GPR151 activ 7.5 | GPR151 conf act inactive | GPR119 ag inactive
CC(=O)c1cccc(NC(=O)C(C)N2C(=O)C3C4C=CC(C5CC45)C3C2=O)c1 (stereo not drawn)	none
CCOc1cccc2c1OC1(C)CC2NC(=O)N1c1cccc(Br)c1 (stereo not drawn)	none
CCOc1ccc(C2C(C#N)=C(N)Oc3c2c(C)nn3-c2ccccc2)cc1OC (stereo not drawn)	GPR151 activ 6.4 | GPR151 conf act inactive | GPR119 ag inactive
O=C1N[C@@H](Cc2c[nH]c3ccccc23)C(=O)N2CCN(C(=O)Oc3ccc(F)cc3)C[C@H]12	GPR151 activ 14 | GPR151 conf act inactive | GPR119 ag inactive
CC(=O)N1CCOc2cc(S(=O)(=O)N3CCN(C)CC3)c(Cl)cc21	GPR151 activ 5.1 | GPR151 conf act inactive | GPR119 ag inactive
CCc1ccccc1NC(=O)CCC(=O)OCC(=O)c1ccc(Cl)cc1	GPR151 activ 8.7 | GPR151 conf act inactive | GPR119 ag inactive
COC(=O)c1ccccc1NC(=O)CC(=O)c1ccccc1	none
CCCN(Cc1cccs1)C(=O)NCc1ccccc1	GPR151 activ 8.1 | GPR151 conf act inactive | GPR119 ag inactive
O=C(Nc1cccc(-c2nc3ccccc3s2)c1)c1ccc(N2C(=O)CCC2=O)cc1	GPR151 activ 7.4 | GPR151 conf act inactive | GPR119 ag inactive
Cc1ccccc1-c1nnc(SCC(=O)N2CCN(c3ccccc3)CC2)o1	GPR151 activ 6.5 | GPR151 conf act inactive | GPR119 ag inactive
COc1ccc(C2(NC(=O)c3snnc3C)CCCCC2)cc1	GPR151 activ 20 | GPR151 conf act inactive | GPR119 ag inactive
CC(C)(CO)NCc1ccc(Br)cc1	GPR151 activ 5.3 | GPR151 conf act inactive | GPR119 ag inactive
CCOC(=O)C1CCN(CCC(=O)Nc2ccc(Br)c(C)c2)CC1	GPR151 activ 10 | GPR151 conf act inactive | GPR119 ag inactive
